Source: the supplement of paper PMC3342239
Where a name gives a salt, the structure may show the parent alone.

Test system: Saccharomyces cerevisiae
Assay: fraction of cells in G1 phase (DNA content, flow cytometry); higher = more cells with unreplicated DNA (G1 delay)
Settings: temperature: 30 C; YPD; JTY2953 pdr5 snq2 (sensitized); drug added to: cultures diluted from stationary phase; 6-7 h
Procedure, shortened: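 Overnight cultures of sensitized JTY2953 were diluted 1∶200 into drug at a final 20 µg/ml and fixed after 6–7 h, and further runs treated dividing JTY2953 or BY4741, fixing them 6 h and 4.33 h later respectively. All growth used YPD at 30°C with S. cerevisiae and library drugs. After ethanol fixation and SYTOX Green staining, flow cytometry recorded 10,000 events. The G1 fraction equals the Dean-Jett-Fox G1 peak area over the G1 plus G2/M areas.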

Structure (SMILES)	fraction of cells in G1 phase
CN1CCN(c2c(F)cc3c(=O)c(C(=O)O)cn(CCF)c3c2F)CC1 [Fleroxacin] (54.1497 µM)	0.479
Nc1ncnc2c1ncn2[C@@H]1O[C@H](CO)[C@@H](O)[C@@H]1O [Vidarabine] (74.8374 µM)	0.481
C=C[C@H]1CN2CC[C@H]1C[C@H]2[C@H](O)c1ccnc2ccc(OC)cc12 [Quinine] (55.417 µM)	0.5
COc1ccccc1Oc1c(NS(=O)(=O)c2ccc(C(C)(C)C)cc2)nc(-c2ncccn2)nc1OCCO [Bosentan] (36.2564 µM)	0.497
CN(C)CCN1C(=O)c2ccccc2N(C)c2ccccc21 [Dibenzepine HCl] (67.7077 µM)	0.479
CN1CCCCC1CCN1c2ccccc2Sc2ccc([S+](C)[O-])cc21 (configuration not stated) [Mesoridazine besylate] (51.7354 µM)	0.476
CNCCC(Oc1ccccc1OC)c1ccccc1 (configuration not stated) [Nisoxetine HCl] (73.7022 µM)	0.511
C#C[C@]1(O)CC[C@H]2[C@@H]3CCC4=CC(=O)CC[C@@H]4[C@H]3CC[C@@]21C [Norethindrone] (67.0176 µM)	0.552
O=C(O)c1cc(-c2ccc(F)cc2F)ccc1O [Diflunisal] (79.9349 µM)	0.512
CC(C)Cc1ccc(C(C)C(=O)O)cc1 (configuration not stated) [Ibuprofen] (96.9522 µM)	0.575
CC(CCc1ccc(O)cc1)NCCc1ccc(O)c(O)c1 (configuration not stated) [Dobutamine HCl] (66.3594 µM)	0.528
Cc1ccc(C(=O)c2cc(O)c(O)c([N+](=O)[O-])c2)cc1 [Tolcapone] (73.1937 µM)	0.522
CC(C)(C)[C@]1(O)CCN2C[C@H]3c4ccccc4CCc4cccc(c43)[C@@H]2C1 [Butaclamol (+)] (55.3201 µM)	0.535
CC(C)(C)NC(=O)[C@H]1CC[C@H]2[C@@H]3CC[C@H]4NC(=O)C=C[C@]4(C)[C@H]3CC[C@]12C [Finasteride] (53.6833 µM)	0.558
O=P(O)(O)C(Cl)(Cl)P(=O)(O)O [Clodronate disodium] (81.6683 µM)	0.505
CCC1=C(C)CN(C(=O)NCCc2ccc(S(=O)(=O)NC(=O)N[C@H]3CC[C@H](C)CC3)cc2)C1=O [Glimepiride] (40.7642 µM)	0.481
C[C@@H]1C(=O)O[C@H]2C[C@@]34[C@H]5C[C@@H](C(C)(C)C)[C@]36[C@@H](OC(=O)[C@@H]6O)O[C@@]4(C(=O)O5)[C@]21O [Ginkgolide a] (48.9705 µM)	0.512
CN(C)CCCN1c2ccccc2CCc2ccccc21 [Imipramine HCl] (71.3225 µM)	0.524
O=C(Nc1cccc2c(=O)cc(-c3nnn[nH]3)oc12)c1ccc(OCCCCc2ccccc2)cc1 [Pranlukast] (41.5355 µM)	0.561

Structure (SMILES)	fraction of cells in G1 phase
COc1cc2nc(N3CCN(C(=O)c4ccco4)CC3)nc(N)c2cc1OC [Prazosin HCl] (47.6417 µM)	0.487
CC(=O)NC[C@H]1CN(c2ccc(N3CCOCC3)c(F)c2)C(=O)O1 [Linezolid] (59.2849 µM)	0.526
CN1CCN(CC(=O)N2c3ccccc3C(=O)Nc3cccnc32)CC1 [Pirenzepine 2HCl] (56.9133 µM)	0.534
C[C@@H](O)[C@H]1C(=O)N2C(C(=O)O)=C(S[C@@H]3CN[C@H](C(=O)N(C)C)C3)[C@H](C)[C@H]12 [Meropenem] (52.1553 µM)	0.495
Nc1nnc(-c2cccc(Cl)c2Cl)c(N)n1 [Lamotrigine] (78.0958 µM)	0.493
COc1ccc(CCN(C)CCCC(C#N)(c2ccc(OC)c(OC)c2)C(C)C)cc1OC (configuration not stated) [Verapamil] (40.7249 µM)	0.507
CCOC(=O)C1=C(C)NC(C)=C(C(=O)OCC)C1c1ccccc1/C=C/C(=O)OC(C)(C)C [Lacidipine] (43.9024 µM)	0.516
CCC[S+]([O-])c1ccc2[nH]c(NC(=O)OC)nc2c1 (configuration not stated) [Ricobendazole] (71.0895 µM)	0.485
CN1CCN(C2=Nc3cc(F)ccc3Cc3ccccc32)CC1 [Fluperlapine] (64.6434 µM)	0.512
Clc1ccc2c(c1)CCc1cccnc1C2=C1CCNCC1 [Desloratadine] (64.3439 µM)	0.5
CC(C(=O)O)c1ccc(-c2ccccc2)c(F)c1 (configuration not stated) [Flurbiprofen] (81.8773 µM)	0.524
CCN1CCC[C@H]1CNC(=O)c1c(O)c(Cl)cc(Cl)c1OC [Raclopride l-tartrate s(-)] (57.5963 µM)	0.521
COc1ccc2c(c1)c(CC(=O)OCC(=O)O)c(C)n2C(=O)c1ccc(Cl)cc1 [Acemetacin] (48.0961 µM)	0.489
CCOC(=O)OC(C)OC1=C(C(=O)Nc2ccccn2)N(C)S(=O)(=O)c2ccccc21 (configuration not stated) [Ampiroxicam] (44.6957 µM)	0.5
C[N+](C)(C)[C@@H](Cc1c[nH]c(=S)[nH]1)C(=O)[O-] [Ergothioneine] (87.2209 µM)	0.464
CC(=O)O[C@]1(C(C)=O)CC[C@H]2[C@@H]3C=C(Cl)C4=CC(=O)[C@@H]5C[C@@H]5[C@]4(C)[C@H]3CC[C@@]21C [Cyproterone acetate] (47.9675 µM)	0.597
Cc1c(O)cccc1C(=O)N[C@@H](CSc1ccccc1)[C@H](O)CN1C[C@H]2CCCC[C@H]2C[C@H]1C(=O)NC(C)(C)C [Nelfinavir Mesylate] (30.1249 µM)	0.487
CC12CC3CC(C)(C1)CC(N)(C3)C2 [Memantine HCl] (111.54 µM)	0.532
